A short description of experiment [1]: inhibitors of TNFa-induced NFkB p65 translocation, primary screen, imaging, HUVEC, MLSMR starter and 10KST1 sets (AID 438;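 active means inhibition above 20% together with a positive visual image hit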;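 further: compound added about 3h40 before a 20 min TNFalpha stimulation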;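 on inhibition: signal is the nuclear over cytoplasmic p65 intensity ratio per well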). Particulars: HUVEC TNFa-induced p65 nuclear translocation; cell count: measured here: nuclei count (cytotoxicity indicator), at 2.08 µM unless noted; inhibition: at 2 µM, stronger effect = higher value unless noted.
A short description of experiment [2]: inhibitors of mutant huntingtin aggregation, primary screen, imaging, exon1htt(103Q)mCFP cells, high-content imaging (AID 483;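 active means visual image review flags a hit and inhibition of aggregation exceeds 20%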;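 further: compound exposure lasted 3 days before fixation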;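 on nuclei count: percent of the per-plate median nuclei count of sample wells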). The following applies: exon1htt(103Q)mCFP cell line, aggregate imaging, at 2 µM; inhibition of aggregation: stronger effect = higher value; nuclei count: measured here: cell count, toxicity.
Experiment [3] in a line: inhibitors of E-selectin induction by TNFa, primary screen, imaging, HUVEC, immunofluorescence, MLSMR starter and 10KST1 sets (AID 487;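 active means visually confirmed hit in the image check and inhibition above 20%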;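 on inhibition: signal is fraction of cell area covered by stained E-selectin grains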;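 on nuclei count: 100% = median nuclei count of all wells on the same plate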). The following applies: HUVEC TNFalpha-induced E-selectin immunofluorescence imaging, at 2 µM; inhibition: stronger effect = higher value; nuclei count: measured here: cell number, toxicity.
Experiment [4] can be described thus: DUSP6 inhibitors restoring Erk phosphorylation by chemical complementation, primary imaging in DUSP6-transfected HeLa (AID 609;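 active means compounds giving at least 50% inhibition in the cell-based MKP-3 phosphatase rescue imaging test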;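 on inhibition: phospho-Erk level distribution per well compared with pooled transfected vehicle control wells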). The following applies: HeLa MKP-3 transfected, phospho-Erk imaging KS statistic, at 10 µM.
The target of experiment [5] is Dual specificity protein phosphatase 6 (Homo sapiens) (UniProt Q16828). The description is as above. The following applies: HeLa MKP-3 transfected, phospho-Erk imaging KS statistic, at 10 µM, stronger effect = higher value.
Dual specificity protein phosphatase 6 (Homo sapiens), sequence (Q16828 whole entry, looked up): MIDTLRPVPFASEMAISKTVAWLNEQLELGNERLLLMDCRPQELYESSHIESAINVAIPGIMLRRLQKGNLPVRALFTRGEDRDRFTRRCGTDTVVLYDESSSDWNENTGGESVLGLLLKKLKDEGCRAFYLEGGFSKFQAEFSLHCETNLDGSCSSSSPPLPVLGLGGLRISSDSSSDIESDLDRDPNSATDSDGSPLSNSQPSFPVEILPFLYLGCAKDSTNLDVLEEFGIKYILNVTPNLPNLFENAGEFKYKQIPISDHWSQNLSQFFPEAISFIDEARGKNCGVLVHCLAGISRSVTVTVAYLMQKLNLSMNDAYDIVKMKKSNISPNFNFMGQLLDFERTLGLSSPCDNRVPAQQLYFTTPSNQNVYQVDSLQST
Experiment [6] concerns the target Voltage-gated potassium channel subunit beta-2 (Rattus norvegicus) (UniProt P62483). Nature of the experiment: KvBeta enzyme negative modulators, primary screen, biochemical, NADPH fluorescence (AID 622;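 active means fluorescence slope higher than the sample average by over 3 SD, cut at about -0.22 in these data, passing the limit was not always enough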;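 further: slope of raw intensity against log time taken from 70 to 1610 s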). The following applies: recombinant KvBeta, 4-cyanobenzaldehyde reduction, at 10 µM, stronger effect = higher value.
Experiment [7] has the same target. Nature of the experiment: KvBeta positive modulators, primary screen, biochemical, NADPH fluorescence (AID 623;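 active means NADPH fluorescence slope more negative than the mean of all samples by about 3 SD, 99.7% confidence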;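 further: fluorescence intensity change per second fitted from 20 to 320 s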). The following applies: Recombinant KvBeta, NADPH fluorescence decrease slope, 10 min; at 10 µM; stronger effect = lower value.
Experiment [8] deals with Alpha-2C adrenergic receptor (Homo sapiens) (UniProt P18825). Description: modulators of alpha2C/GIRK thallium flux, primary screen, cell-based, HEK293 alpha2C/GIRK1/2 (AID 624;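 active means fluorescence slope after compound addition differing from the mean of all screened samples at 99.7% confidence, in either direction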;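 further: slope of fluorescence ratio to pre-addition baseline per second over 15 to 24 s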). The following applies: thallium flux BTC fluorescence, at 10 µM, actives lie on both sides.
Alpha-2C adrenergic receptor (Homo sapiens), sequence (P18825 whole entry, looked up): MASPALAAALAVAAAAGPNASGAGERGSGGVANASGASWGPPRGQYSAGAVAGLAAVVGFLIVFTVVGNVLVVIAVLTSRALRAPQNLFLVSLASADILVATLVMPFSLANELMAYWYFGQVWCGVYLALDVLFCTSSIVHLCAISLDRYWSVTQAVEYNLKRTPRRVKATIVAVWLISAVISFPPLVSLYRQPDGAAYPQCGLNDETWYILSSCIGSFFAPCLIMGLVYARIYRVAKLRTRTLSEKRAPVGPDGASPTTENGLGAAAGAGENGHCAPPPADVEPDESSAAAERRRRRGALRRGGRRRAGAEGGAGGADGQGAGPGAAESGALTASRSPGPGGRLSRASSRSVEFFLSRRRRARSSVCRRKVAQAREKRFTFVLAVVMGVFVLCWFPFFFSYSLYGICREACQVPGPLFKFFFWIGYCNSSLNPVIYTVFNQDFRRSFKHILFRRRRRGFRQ
Experiment [9] is described as follows: inhibitors of Chlamydomonas gravitaxis, primary screen, whole organism, Chlamydomonas reinhardtii, WT vs cilia-less mutant, absorbance, 96-well (AID 463189).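 Further: 0% = wild type cc124 cells in DMSO and 100% = ciliumless bld1 mutant cells.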 The following applies: OD600 absorbance, 2 days, at 10 µM, stronger effect = higher value.
A short description of experiment [10]: inhibitors of Sendai virus-induced IRF3 signaling, primary screen, TLR/RLR signaling modifier project, cell-based, Sendai virus stimulus, luciferase, 10K MLSCN set (AID 602276;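 active means inhibition at or above 50% at 10 µM; inactive means inhibition below 50%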;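 further: firefly luciferase from ISG56 promoter only with Renilla not read in this screen; 0% = Sendai virus plus DMSO and 100% = medium plus DMSO without virus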). The following applies: HEK293 RL24 IRF3 luciferase reporter, at 10 µM, stronger effect = higher value. (In general: A reporter such as luciferase makes a cellular process visible.)
Experiment [11] in a line: inhibitors of poly I:C-induced TLR3 signaling, primary screen, cell-based, poly I:C stimulus, luciferase, 10K MLSCN set (AID 602277;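 active means inhibition of the reporter signal at or above 50%; inactive means inhibition below 50%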). The following applies: HEK293-TLR3 RL24 IRF3 luciferase reporter, at 10 µM, stronger effect = higher value.
The nature of experiment [12]: inhibitors of larval lipid processing in zebrafish, primary screen, whole organism, PED6 fluorescence, gall bladder and intestine (AID 686;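 active means a full or partial loss of lipid-probe fluorescence in the fish gall bladder, intestine or both, judged by eye; inactive means no fluorescence loss, or compound toxic to the fish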;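 further: larvae 5 to 7 days old with five fish per well; signal comes from phospholipase A2 cleavage of quenched PED6 carried via bile; overnight exposure to compound and PED6 before scoring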). Particulars: Zebrafish larvae PED6 lipid processing, fluorescence scoring.
The mark [13] stands for this setting: measured here: cell density z-score.
[14] abbreviates: measured here: nuclear c-Myc green intensity z-score.
[15] abbreviates: measured here: nuclear pErk red intensity z-score, stronger effect = higher value.

Where “and” joins values, the source holds several entries; their conditions need not be identical. Equal values may be shown once. Calls of active or inactive are those of the source.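 How the source made its calls, unless noted: active means inhibition at or above 50% relative to wild type and mutant plate controls; inactive means inhibition below 50%.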

The inhibition is the change of the read-out against control, counted positive when it falls.

Voltage-gated potassium channel subunit beta-2 (Rattus norvegicus), sequence (P62483 whole entry, looked up): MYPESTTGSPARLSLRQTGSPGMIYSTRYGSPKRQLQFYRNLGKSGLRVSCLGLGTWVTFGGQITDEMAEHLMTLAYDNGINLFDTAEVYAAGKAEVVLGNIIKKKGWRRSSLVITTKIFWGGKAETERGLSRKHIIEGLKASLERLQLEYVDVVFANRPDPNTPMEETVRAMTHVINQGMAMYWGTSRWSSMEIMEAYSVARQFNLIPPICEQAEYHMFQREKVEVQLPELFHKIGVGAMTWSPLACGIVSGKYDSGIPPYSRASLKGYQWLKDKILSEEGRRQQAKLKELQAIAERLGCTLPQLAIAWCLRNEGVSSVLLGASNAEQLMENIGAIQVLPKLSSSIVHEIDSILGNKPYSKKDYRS

Molecule `Cc1ccc2c(c1)[C@@H]1CN(C)CC[C@@H]1N2C(=O)Nc1cccc(C(F)(F)F)c1` registered a cell count in [1] of 378. In addition, the inhibition is -9.8% (inactive) in experiment [1]; -93.8% (inactive) in experiment [3]; -4.78% (inactive) in [5]; 4.34% (inactive) in [9]; 20.1% (inactive) in experiment [10]; 23.5% (inactive) in [11]. Further, the inhibition of aggregation in experiment [2] is -11.2% (inactive). Also, the nuclei count in [2] turned out to be 94.1%; in experiment [3] it was 95.7%. The z-score in experiment [4] (setting [13]) turned out to be 1.48; in experiment [4] (setting [14]), 0.568; in experiment [4] (setting [15]) it was 0.647. Further, the fluorescence slope in [6] was -0.508 (inactive). Besides, in [7], the NADPH fluorescence slope was -0.000528 (active). In [8], the slope is 0.0079 (inactive).
Molecule `CCCCCCn1c(O)c(C=NC2CCN(Cc3ccccc3)CC2)c(=O)[nH]c1=O` gave a cell count in [1] of 592. The inhibition in experiment [1] is -3.3% (inactive); in [3] it was -34.2% (inactive); in experiment [5], 19.3% (inactive); in [9] it was 25.8% (inactive); in experiment [10] it was 11.7% (inactive); in experiment [11], -13.6% (inactive). In experiment [2], the inhibition of aggregation is -17.9% (inactive). In addition, the nuclei count was found to be 112% in experiment [2] and 131% in [3]. Besides, the results for the z-score in experiment [4] (setting [13]), in experiment [4] (setting [14]) and in experiment [4] (setting [15]) were 2, -0.0485 and 0.697, respectively. The fluorescence slope in experiment [6] was -0.332 (inactive). Moreover, the NADPH fluorescence slope in experiment [7] was -2.2e-05 (inactive). Moreover, the slope in experiment [8] is 0.0054 (inactive). Moreover, the molecule was called inactive in [12].
In turn, `C[N+]1(C)CCc2cc3c(cc2[C@H]1[C@@H]1OC(=O)c2c1ccc1c2OCO1)OCO3` registered a cell count in experiment [1] of 633. The inhibition in experiment [1] was 1.1% (inactive); in experiment [3], -58% (inactive); in experiment [5] it was 19.2% (inactive); in experiment [9], 6.58% (inactive) and 16.9% (inactive); in experiment [10] it was 12.6% (inactive); in experiment [11] it was 45.3% (inactive). The inhibition of aggregation in [2] was -10.4% (inactive). Further, the results for the nuclei count in experiment [2] and in [3] were 110% and 109%, respectively. Moreover, the z-score in experiment [4] (setting [13]) was 0.571; in [4] (setting [14]), -0.122; in [4] (setting [15]), -0.447. For the same molecule, the fluorescence slope in experiment [6] was -0.486 (inactive). For the same molecule, the NADPH fluorescence slope in [7] is -3.8e-05 (inactive). Moreover, the slope in [8] was 0.00504 (inactive).
`CC(C)[C@H]1C(=O)N2CCC[C@H]2[C@]2(O)O[C@](NC(=O)[C@@H]3C=C4c5cccc6[nH]cc(c56)C[C@H]4N(C)C3)(C(C)C)C(=O)N12`: in [1], the cell count is 501. In addition, the inhibition was 1.6% (inactive) in experiment [1]; -84.6% (inactive) in experiment [3]; 3.59% (inactive) in experiment [5]; 13.5% (inactive) in [9]; 10.2% (inactive) in experiment [10]; 18.2% (inactive) in experiment [11]. In addition, the inhibition of aggregation in [2] is -14% (inactive). Moreover, the nuclei count turned out to be 110% in experiment [2] and 122% in [3]. For the same molecule, the z-score in experiment [4] (setting [13]) was -1.33; in experiment [4] (setting [14]), -1; in experiment [4] (setting [15]), 0.393. Besides, the fluorescence slope in experiment [6] was -0.451 (inactive). The NADPH fluorescence slope in experiment [7] was -1.8e-05 (inactive). The slope in [8] is 0.0044 (inactive).
Regarding `O=C(O)CCCc1ccc(N(CCCl)CCCl)cc1`, in experiment [1], the cell count was 498. The inhibition in [1] is -7.2% (inactive); in experiment [3], -70% (inactive); in experiment [5], 12.4% (inactive); in experiment [9] it was 5.31% (inactive) and 14% (inactive); in experiment [10], -6.04% (inactive); in experiment [11] it was -10.8% (inactive). Further, in experiment [2], the inhibition of aggregation is 4.2% (inactive). The figures for the nuclei count in [2] and in experiment [3] were 94.5% and 127%, respectively. The results for the z-score in experiment [4] (setting [13]), in experiment [4] (setting [14]) and in experiment [4] (setting [15]) were 0.122, -0.24 and -0.885, respectively. The fluorescence slope in experiment [6] was -0.493 (inactive). Besides, the NADPH fluorescence slope in experiment [7] was -0.000123 (inactive). In addition, in experiment [8], the slope was 0.00534 (inactive).
`c1ccc2c(c1)[nH]c1cnccc12` displayed a cell count in [1] of 584. The inhibition in [1] is -5.4% (inactive); in experiment [3] it was -52.4% (inactive); in experiment [5], -10.4% (inactive); in [9], 6.75% (inactive); in [10], 2.27% (inactive); in [11], 16.3% (inactive). Moreover, in [2], the inhibition of aggregation is -8.3% (inactive). Besides, the nuclei count came to 86.9% in experiment [2] and 113% in experiment [3]. Moreover, the z-score in [4] (setting [13]) was 0.863; in [4] (setting [14]), -0.369; in [4] (setting [15]) it was 0.512. The fluorescence slope in [6] was -0.166 (active). The NADPH fluorescence slope in experiment [7] is 2.2e-05 (inactive). In addition, the slope in experiment [8] is 0.00469 (inactive). For the same molecule, the result in experiment [12] was inactive.
`CC(C)N(CCC(C(N)=O)(c1ccccc1)c1ccccn1)C(C)C` (stereo not given) displayed a cell count in experiment [1] of 539. Also, the inhibition in experiment [1] is -8.5% (inactive); in experiment [3], -22.4% (inactive); in experiment [5], 9.37% (inactive); in experiment [9], 1.35% (inactive) and 4.32% (inactive) and 26.6% (inactive); in [10] it was 6.44% (inactive); in experiment [11], 34% (inactive). Moreover, the inhibition of aggregation in experiment [2] is -2.7% (inactive). The nuclei count in experiment [2] was determined as 104%; in experiment [3], 106%. Moreover, the z-score in [4] (setting [13]) is -0.772; in [4] (setting [14]) it was 0.954; in experiment [4] (setting [15]), 0.768. Further, the fluorescence slope in experiment [6] was -0.515 (inactive). Moreover, the NADPH fluorescence slope in [7] was -7.6e-05 (inactive). Also, in experiment [8], the slope is 0.00456 (inactive). Moreover, the molecule was called inactive in experiment [12].
The molecule `CC(C)[C@@]1(NC(=O)[C@@H]2C[C@@H]3c4cccc5[nH]cc(c45)C[C@H]3N(C)C2)O[C@@]2(O)[C@@H]3CCCN3C(=O)[C@H](Cc3ccccc3)N2C1=O` came in with a cell count in [1] of 640. In addition, the inhibition in experiment [1] is 11.1% (inactive); in experiment [3], -79.8% (inactive); in experiment [5], -0.828% (inactive); in experiment [9] it was -5.54% (inactive) and 15.7% (inactive); in experiment [10], 3.2% (inactive); in experiment [11] it was 36.1% (inactive). In experiment [2], the inhibition of aggregation is 20.4% (inactive). The nuclei count in experiment [2] stood at 90.4%; in experiment [3] it was 113%. Moreover, the z-score in experiment [4] (setting [13]) was -0.842; in experiment [4] (setting [14]) it was -0.876; in experiment [4] (setting [15]), 1.64. In experiment [6], the fluorescence slope was -0.47 (inactive). In addition, the NADPH fluorescence slope in experiment [7] was -3.7e-05 (inactive). Besides, the slope in experiment [8] was 0.00471 (inactive).
In [1], `CC[C@@H](CO)NC(=O)[C@@H]1C=C2c3cccc4c3c(cn4C)C[C@H]2N(C)C1` yielded a cell count of 540. In addition, the inhibition in experiment [1] is -4.2% (inactive); in [3], -32.5% (inactive); in [5] it was 5.79% (inactive); in experiment [9], 5.16% (inactive) and -19.2% (inactive); in [10], 18% (inactive); in experiment [11], 38% (inactive). In addition, the inhibition of aggregation in experiment [2] is -7.9% (inactive). The figures for the nuclei count in experiment [2] and in experiment [3] were 89.4% and 113%, respectively. The results for the z-score in experiment [4] (setting [13]), in [4] (setting [14]) and in experiment [4] (setting [15]) were 0.785, -0.624 and -1.05, respectively. The fluorescence slope in experiment [6] is -0.107 (active). The NADPH fluorescence slope in experiment [7] is -2e-06 (inactive). Besides, in [8], the slope is 0.0047 (inactive). Besides, the result in experiment [12] was inactive.
Regarding `Cc1ccc(-n2c(O)c(C=NCCN3CCOCC3)c(=O)[nH]c2=O)cc1`, in experiment [1], the cell count was determined as 536. In addition, the inhibition in [1] was -3.4% (inactive); in experiment [3] it was -76.6% (inactive); in experiment [5], 6.04% (inactive); in experiment [9], -5.09% (inactive); in experiment [10], 15.1% (inactive); in [11] it was 25% (inactive). Moreover, the inhibition of aggregation in experiment [2] is -17.4% (inactive). In addition, the nuclei count in experiment [2] came out at 117%; in [3] it was 147%. The z-score in [4] (setting [13]) was -0.809; in [4] (setting [14]), -1.16; in experiment [4] (setting [15]), 1.01. Besides, in experiment [6], the fluorescence slope was -0.418 (inactive). In experiment [7], the NADPH fluorescence slope is -4.9e-05 (inactive). Moreover, the slope in experiment [8] is 0.00555 (inactive). Also, the call in experiment [12] was inactive.

(Values after PubChem BioAssay.)
